GPT2 inhibitor: GPT2 alanine aminotransferase inhibition; Potency, µM (titrated, usually from 57.7 µM), for the others: at the highest dose activity change, negative = inhibition, hits mostly inhibitors; Q8TD30; 100,000 compounds, 0.25% hits; Recombinant GPT2, coupled pyruvate oxidase/HRP Amplex Red fluorescence; AID 1671188; also: nearly all actives have a fitted effect of over 60% in size
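GPT2 10ng/uL, a-KG 250uM, L-Ala 2mM, HEPES pH7.5 + 0.0001% Tween; 30 min RT. Then Amplex mix (PO/HRP/ThPP), 30 min RT dark, fluorescence. AOA 50uM used as positive control.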
FLuc inh: Photinus pyralis luciferase inhibition; P08659; 76,000 compounds, 2.5% hits; purified P. pyralis luciferase, luminescence, biochemical; AID 1347043; Potency, µM (series often up to 115 µM), hits mostly inhibitors; also: nearly all actives have a fitted effect of over 65% in size
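Luminescence read by CCD imaging after purified firefly luciferase (10nM final) was added to substrate buffer holding 10uM D-luciferin and 10uM ATP, pH 7.5, pre-dosed with compound.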
3T3 cytotox: cytotoxic compounds in NIH 3T3 cells | AID 1345082 | Potency, µM (top dose mostly 96.7 µM), for inactives: top-dose activity change, negative = cytotoxicity, usual class: inhibitors | NIH 3T3 viability, CellTiter-Glo ATP luminescence, 48-72 h | 94,000 compounds, 4.3% hits; also: nearly all actives have a fitted effect of over 55% in size
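Cells were seeded at 400 per well, treated with pin-transferred compound, and kept 48 or 72 hr at 37 °C before CellTiter-Glo addition and luminescence imaging of cellular ATP.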
HEK293 tox: cytotoxic compounds in HEK 293 cells; HEK 293 viability, ATP luminescence (CellTiter-Glo), 48-72 h; Potency, µM (highest dose often 115 µM), for the others: at the top dose activity change, negative = cytotoxicity, actives largely listed as inhibitors; 94,000 compounds, 6.6% hits; AID 1345083; also: nearly all actives have a fitted effect of over 60% in size
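250 HEK 293 cells/well; compound by pintool; incubated 48 or 72 hr at 37 degree Celsius; CellTiter-Glo added, 10 min RT, luminescence imaged.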
NPR1 antag: blocks ANP-stimulated signaling of human Npr1 receptor. P16066. HEK293 hNpr1 GloSensor cGMP, ANP-stimulated luminescence. Potency, µM (doses to about 46.3 µM), for inactives: top-dose activity change, negative = inhibition, hits mostly inhibitors. 76,000 compounds, 1.6% hits; calls by dose curve; also: nearly all actives have a fitted effect of over 60% in size
Target sequence (P16066 whole entry, looked up): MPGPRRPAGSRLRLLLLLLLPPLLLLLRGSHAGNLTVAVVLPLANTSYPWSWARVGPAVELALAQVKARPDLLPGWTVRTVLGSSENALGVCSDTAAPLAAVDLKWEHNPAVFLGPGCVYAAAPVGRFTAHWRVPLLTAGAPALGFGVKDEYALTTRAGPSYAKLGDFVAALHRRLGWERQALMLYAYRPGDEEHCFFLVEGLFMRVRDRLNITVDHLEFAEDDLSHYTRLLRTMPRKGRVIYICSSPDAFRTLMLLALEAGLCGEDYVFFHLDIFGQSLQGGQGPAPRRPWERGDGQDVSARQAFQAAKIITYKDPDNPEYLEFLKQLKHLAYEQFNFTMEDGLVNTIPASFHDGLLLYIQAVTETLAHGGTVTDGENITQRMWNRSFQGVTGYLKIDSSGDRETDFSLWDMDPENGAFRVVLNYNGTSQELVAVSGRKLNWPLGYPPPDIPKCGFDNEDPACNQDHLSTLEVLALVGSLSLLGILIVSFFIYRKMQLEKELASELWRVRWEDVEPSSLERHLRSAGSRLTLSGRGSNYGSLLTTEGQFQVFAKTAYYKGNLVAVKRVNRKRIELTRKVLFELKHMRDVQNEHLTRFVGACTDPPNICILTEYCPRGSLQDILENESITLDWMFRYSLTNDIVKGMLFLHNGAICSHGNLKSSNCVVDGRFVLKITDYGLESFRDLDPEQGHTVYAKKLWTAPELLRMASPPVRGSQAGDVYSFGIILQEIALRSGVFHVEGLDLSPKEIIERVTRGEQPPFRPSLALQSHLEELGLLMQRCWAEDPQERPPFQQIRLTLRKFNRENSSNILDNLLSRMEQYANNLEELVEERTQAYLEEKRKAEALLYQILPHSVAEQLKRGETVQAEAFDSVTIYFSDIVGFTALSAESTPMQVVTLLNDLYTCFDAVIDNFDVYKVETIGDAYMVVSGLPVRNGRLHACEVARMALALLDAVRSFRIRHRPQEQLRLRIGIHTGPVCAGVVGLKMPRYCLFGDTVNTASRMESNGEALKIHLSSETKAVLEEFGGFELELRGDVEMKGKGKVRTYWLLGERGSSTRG
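HEK293 cells stably expressing human Npr1 and cGMP GloSensor pGS-40F, loaded 2 h with 2% GloSensor reagent, given compound 30 min at room temperature. Luminescence read before and 20 min after 0.1 nM hNppA.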
An asterisk follows results filed as active; i = inactive; ? = inconclusive; / = no result shown; [ ] = remark or other dose. An excerpt weighted towards active compounds, which were near 10% of everything screened. Unless noted, calls follow the shape of the dose curve; as a rule, active = well fitted curve in the direction sought with a large enough effect; inconclusive = small, poorly fitted or top-dose-only effect, or another doubt; inactive = no such curve, though single readings can be large; an effect the other way counts as inactive or inconclusive. % is scaled to controls: 0 for no effect and ±100 for the full control effect; potency is read from the fitted curve at half-maximal effect.

SMILES | GPT2 inhibitor | FLuc inh | 3T3 cytotox | HEK293 tox | NPR1 antag
COCCNc1cc(-c2ccnc(SC)n2)c2cc[nH]c2n1 | -13.1% | i | ? | ? | 5.6%
CC(=O)N1CCC(NC[C@@H]2C=C(C)[C@H](Cc3nc4ccc(F)cc4[nH]3)C[C@H]2C(C)C)CC1 | i | i | 79.4µM* | ? | -2.3%
Cc1cccc(OCC(=O)N[C@@H]2CN(c3ncccn3)C[C@H]2CN(C)C)c1 | -17.8% | i | -11.6% | -1.8% | -2.6%
COc1ccc(C(=O)NC2CCN(c3cc(-c4ccccc4)[nH]n3)C2)cc1F (centres undefined) | ? | i | ? | ? | 4.9%
COc1ncccc1-c1cc(-c2cccnc2)c2cncn2c1 | -8.0%[88.5 µM] | i | ? | ? | 1.3%[70.6 µM]
O=C(Nc1cc(-c2cccnc2)nn1-c1ccccc1)c1cccc(Br)c1 | i | / | ? | 50.1µM* | /
O=S(=O)(Cc1ccccc1)N1CCC(OC2CCN(Cc3cccnc3)CC2)CC1 | i | i | -23.6% | -20.4% | 2.7%
O=C1COc2ccc(-c3ccccc3)nc2CN1Cc1ccccc1 | i | i | ? | 112µM* | -15.7%[70.6 µM]
COc1ccc(C(=O)N2CCCC3(C2)C(=NC2CCCCC2)NC(=O)N3c2cc(F)cc(F)c2)cc1 (centres undefined) | 0.6% | / | -8.2% | i | /
COc1ccc(CN2CCC3(CC2)Cc2ccccc2CNC3=O)cc1OC | -5.6% | / | -11.1% | -23.5% | /
COc1ccc(-c2[nH]nc3ncc(-c4cccc(N(C)C)c4)nc23)c(C)c1 | -4.9%[88.5 µM] | i | ? | ? | 2.6%[70.6 µM]
O=C(NC[C@H]1Cn2c(-c3ccccc3)cnc2CO1)c1cnccn1 | -2.3%[88.5 µM] | i | ? | ? | -0.8%[70.6 µM]
Cc1ccc(-c2cc3c(=O)n(CCNC(=O)Cc4c[nH]c5ccccc45)ccn3n2)c(C)c1 | -2.9% | ? | -27.3% | 39.8µM* | ?
COc1ccc(-c2cc(N3CCCC(NC(=O)c4ccc(C)s4)C3)n[nH]2)cc1 (centres undefined) | -18.7% | 28.2µM* | ? | ? | -14.3%
COC(=O)C1C(O)CCC2CN3CCc4c([nH]c5ccccc45)C3CC21 (centres undefined) | 1.5%[27.3 µM] | / | / | / | /
C[S+](=O)([O-])c1ccc(-c2nnc3ccc(C(=O)NCc4ccc(Cl)cc4)cn23)cc1 | i | / | ? | -5.6% | /
COc1ccc(CNC(=O)C[C@@H]2CCNC[C@@H]2Cc2cc(-c3ccccc3)on2)cc1OC | -4.0% | i | -22.4% | -8.8% | -1.8%
Cc1ccc(C(=O)N2CCCC(N3C(=O)c4c(c(C)nn4-c4ccccc4)C3C)C2)cc1 (centres undefined) | / | / | ? | 44.7µM* | /
N#Cc1ccc(C(=O)Nc2ccc([C@@H](O)[C@H]3COCC(=O)N3Cc3ccccc3F)cc2)cc1 | -9.2% | i | -27.6% | ? | -3.0%
COC[C@@H]1[C@H](C(=O)NCc2ccccc2C)CCC(=O)N1C | 4.6% | / | -6.1% | i | /
O=C(NC1CCCCC1)C1CCN(C(=O)c2ccc(-c3cncnc3)cc2)CC1 | i | / | -32.4% | -3.8% | /
COc1ccc(CCNC(=O)c2cc(-c3ccc(C(F)(F)F)cc3)nc3c2cnn3C)cc1 | / | / | -24.4% | -0.5% | /
O=C(NCc1ccc(F)cc1F)c1ccc(N2CC3CC(C2)[C@H]2CCCC(=O)N2C3)nc1 (some centres undefined) | i | i | 28.2µM* | -2.2% | 3.5%
COC1CN(C2CCN(C(=O)CCc3c[nH]c4ccccc34)CC2)C12CCOCC2 (centres undefined) | -5.9% | i | 0.8% | i | -0.9%
COCCCn1c(=O)c(C(=O)N2CCN(C(=O)COC)CC2)nc2cccnc21 | i | / | 4.7% | i | /
SMILES | GPT2 inhibitor | FLuc inh | 3T3 cytotox | HEK293 tox | NPR1 antag
COCc1cc(C[C@@H]2C[C@H](NCC3CC3)C2(C)C)no1 | 4.1%[88.5 µM] | i | -1.2%[174 µM] | 0.4%[230 µM] | 3.7%[70.6 µM]
O=C(NC[C@H]1Cn2c(-c3ccc(Cl)cc3)cnc2CO1)c1cccnc1 | ? | ? | ? | 22.4µM* | -4.4%[70.6 µM]
C[S+](=O)([O-])N1CCC(Cn2ccc3c(N4CCOCC4)nc(-c4ccncc4)cc32)CC1 | i | i | 28.2µM* | ? | 3.0%
COCCN1CCCCCC(O)c2cc(C(=O)N3CCN(c4cccc(OC)c4)CC3)ccc21 (centres undefined) | i | i | ? | 39.8µM* | -5.1%
Cc1nn(-c2ccc(F)cc2)c(Oc2ccccc2F)c1CCC(=O)N1CCCC1 | -0.2% | i | 28.2µM* | 35.5µM* | -9.5%
O=C(NCC1CCCCC1)c1cn2cc(-c3ccccc3)sc2n1 | -2.3% | / | ? | ? | /
COc1ccc(-c2ccc(C(=O)N3CCC(NC(=O)c4ccccc4Cl)C3)cc2)nn1 (centres undefined) | / | / | -24.1% | -21.0% | /
Cc1nc(-c2cn(C3CCCN(C(=O)c4ccc(C(C)(C)C)cc4)C3)nn2)no1 (centres undefined) | 3.5% | i | -16.9% | ? | -3.3%
O=C1CC2(CCN(Cc3cccc4ccccc34)CC2)Oc2cc(Cl)ccc21 | 3.4% | i | ? | ? | 13.6%
Cn1ccc2ccc(-c3nc(C4CCOC4)no3)cc21 (centres undefined) | -8.8% | 35.5µM* | ? | -25.0% | 0.5%
COc1ccc(NC(=O)c2ccc3c(c2)NC(C)(COc2ccccc2)CO3)cn1 (centres undefined) | -17.1%[88.5 µM] | i | ? | ? | ?
COc1ccccc1N1CCN(c2ncccc2CNC(=O)c2ccco2)CC1 | -1.3% | i | -5.6% | ? | -17.7%
COc1ccccc1CN1CCCC(c2nn(-c3ccc(Cl)cc3)c(=O)[nH]2)C1 (centres undefined) | i | i | ? | ? | 21.2%
COc1ccc(-c2cc(-c3cnc4[nH]ccc4c3)cn3cncc23)cc1 | -6.9%[88.5 µM] | ? | 79.4µM* | ? | -19.0%[70.6 µM]
O=C(NCc1ccccc1F)c1nc2sccn2c1-c1ccc(F)cc1 | i | / | -17.7% | 0.9% | /
CN1CCCN(S(=O)(=O)c2cccc(Br)c2)c2ccccc21 | -15.5% | i | ? | 39.8µM* | -22.6%
CN(C)c1cccc(-c2nccc3c(=O)cc(N(C)C4CCOCC4)oc23)c1 | 0.5%[88.5 µM] | i | ? | -9.1%[172 µM] | -1.1%[70.6 µM]
CC(=O)NCCNC[C@@H]1C=C(C)[C@H](Cc2nnc(-c3cncn3C)o2)C[C@H]1C(C)C | -29.5%[88.5 µM] | i | -8.8%[174 µM] | -15.4%[172 µM] | -3.0%[70.6 µM]
O=C(NCCC1=CCCCC1)C1CCN(C(=O)c2ncn3c2COC(c2ccccc2)C3)CC1 (centres undefined) | i | 2µM* | -9.7% | -6.5% | -22.4%
COc1ccccc1-c1cccc(CN2CCC(NC(=O)c3ccc(C)cc3)CC2)c1 | 1.3% | / | ? | 50.1µM* | /
c1ccc(-c2cn3c(n2)CO[C@@H](CNCc2ccc4ccccc4n2)C3)cc1 | 4.9%[88.5 µM] | i | ? | ? | -6.8%[70.6 µM]
COc1ccc(NC(=O)N2CCCC(Cn3c(C4CC4)nc4cccnc43)C2)cc1Cl (centres undefined) | -18.2% | i | ? | 70.8µM* | -9.8%

Screening results: PubChem, National Center for Advancing Translational Sciences (NCATS)
